The source of these data is PubChem BioAssay (Tox21).

A short description of experiment [1]: qHTS assay to identify small molecule antagonists of the sonic hedgehog signaling (Shh) pathway (AID 1259369; calls by dose curve; also: nearly all actives have a fitted effect of over 45% in size; also: potency is read from the fitted curve at half-maximal effect). In a few lines:
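NIH/3T3 stable Gli1-Luc clone, 2,000 cells/well, 4hr settle; cpd + conditioned medium 24hr; Luc reagent 30min RT; luminescence.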

Experiment [2] can be described thus: qHTS assay to identify small molecule agonists of the androgen receptor (AR) signaling pathway in the presence of an antagonist - cell viability counter screen (AID 1259379). Also: nearly all actives have a fitted effect of over 25% in size. Also: potency is read from the fitted curve at half-maximal effect. The gist of the method: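 MDA-kb2 viability measured by CellTiter-Fluor fluorescence in the same wells as the luciferase signal; nilutamide 3.0uM final; 15-point compound titration; 16 hr at 37C.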

A short description of experiment [3]: qHTS assay to identify small molecule agonists of the estrogen receptor beta (ER-beta) signaling pathway - cell viability counter screen (AID 1259380). Also: nearly all actives have a fitted effect of over 30% in size. Also: potency is read from the fitted curve at half-maximal effect. The gist of the method:
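Measured: luminescence from CellTiter-Glo after 30 min at room temperature, added to wells already read for the LiveBLAzer FRET reporter (2 hr substrate); ER-beta-UAS-bla HEK293T cells had 16 hr compound treatment at 37C, 5% CO2.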

Experiment [4] in a line: qHTS assay to identify small molecule antagonists of the estrogen receptor beta (ER-beta) signaling pathway - cell viability counter screen (AID 1259382). Also: nearly all actives have a fitted effect of over 55% in size. Also: potency is read from the fitted curve at half-maximal effect. The gist of the method:
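Readout: luminescence, CellTiter-Glo, same wells as bla assay. System: ER-beta-UAS-bla GripTite HEK293T, 2% charcoal-stripped FBS. Exposure: compounds plus 1nM 17-beta-estradiol, 16 hr, 37C.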

Experiment [5] addresses Estrogen receptor (Homo sapiens) (UniProt P03372). Put plainly: qHTS assay to identify small molecule agonists of the estrogen receptor alpha (ER-alpha) signaling pathway in the presence of an antagonist (AID 1259383; calls by dose curve; also: top concentration of the series differs between compounds; nearly all actives have a fitted effect of over 15% in size). In a few lines: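 Quantitative HTS confirmation: compounds titrated at 15 concentrations onto estrogen-deprived VM7Luc4E2 cells carrying a four-ERE luciferase construct, with ICI-182,780 present at 10.0nM final. Signal is luminescence after 22hr exposure.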

Experiment [6] can be described thus: qHTS assay to identify small molecule agonists or antagonists of the thyroid stimulating hormone receptor (TSHR) signaling pathway - wild type cell line counter screen (AID 1259384; calls by dose curve). In a few lines: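 Wild-type HEK293 cells were plated 18 h at 37 C/5% CO2, pin-dosed with compound plus Ro20-1724 medium, held 30 min at room temperature, then given cAMP-d2 and anti-cAMP-cryptate; fluorescence was read after 1 h. Fifteen concentrations, triplicate.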

Experiment [7] has as its target Thyrotropin receptor (Homo sapiens) (UniProt P16473). Nature of the experiment: qHTS assay to identify small molecule antagonists of the thyroid stimulating hormone receptor (TSHR) signaling pathway (AID 1259385; calls by dose curve; also: nearly all actives have a fitted effect of over 20% in size; also: potency is read from the fitted curve at half-maximal effect). The gist of the method: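 TSHR-HEK293 cells were plated and held 18 h at 37C/5% CO2, then given compound plus Ro20-1724 and stimulated with TSH at 1.5 ng/mL final. After 30 min at room temperature, cAMP was detected with cAMP-d2/anti-cAMP-cryptate (1 h) by fluorescence.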

Experiment [8] can be described thus: qHTS assay to identify small molecule agonists of the estrogen receptor alpha (ER-alpha) signaling pathway in the presence of an antagonist - cell viability counter screen (AID 1259386).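 Also: cells exposed to compounds for 22 h at 37 °C before the viability read; nearly all actives have a fitted effect of over 30% in size.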 Also: potency is read from the fitted curve at half-maximal effect. The gist of the method:
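The test measures whether compounds kill ER-alpha reporter cells (VM7Luc4E2) under antagonist co-treatment (ICI-182,780, 10.0nM). Fluorescence from CellTiter-Fluor is read after a 22hr exposure.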

For experiment [9], the target named is Progesterone receptor (Homo sapiens) (UniProt P06401). Put plainly: qHTS assay to identify small molecule agonists of the progesterone receptor (PR) signaling pathway (AID 1346784; calls by dose curve; also: nearly all actives have a fitted effect of over 30% in size). In a few lines: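 Compounds were tested for PR agonism in HEK 293T cells bearing a beta-lactamase gene under UAS control. Treatment lasted 16 hr at 37C; signal came from fluorescence of a FRET substrate.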
Progesterone receptor (Homo sapiens), sequence (P06401 whole entry, looked up): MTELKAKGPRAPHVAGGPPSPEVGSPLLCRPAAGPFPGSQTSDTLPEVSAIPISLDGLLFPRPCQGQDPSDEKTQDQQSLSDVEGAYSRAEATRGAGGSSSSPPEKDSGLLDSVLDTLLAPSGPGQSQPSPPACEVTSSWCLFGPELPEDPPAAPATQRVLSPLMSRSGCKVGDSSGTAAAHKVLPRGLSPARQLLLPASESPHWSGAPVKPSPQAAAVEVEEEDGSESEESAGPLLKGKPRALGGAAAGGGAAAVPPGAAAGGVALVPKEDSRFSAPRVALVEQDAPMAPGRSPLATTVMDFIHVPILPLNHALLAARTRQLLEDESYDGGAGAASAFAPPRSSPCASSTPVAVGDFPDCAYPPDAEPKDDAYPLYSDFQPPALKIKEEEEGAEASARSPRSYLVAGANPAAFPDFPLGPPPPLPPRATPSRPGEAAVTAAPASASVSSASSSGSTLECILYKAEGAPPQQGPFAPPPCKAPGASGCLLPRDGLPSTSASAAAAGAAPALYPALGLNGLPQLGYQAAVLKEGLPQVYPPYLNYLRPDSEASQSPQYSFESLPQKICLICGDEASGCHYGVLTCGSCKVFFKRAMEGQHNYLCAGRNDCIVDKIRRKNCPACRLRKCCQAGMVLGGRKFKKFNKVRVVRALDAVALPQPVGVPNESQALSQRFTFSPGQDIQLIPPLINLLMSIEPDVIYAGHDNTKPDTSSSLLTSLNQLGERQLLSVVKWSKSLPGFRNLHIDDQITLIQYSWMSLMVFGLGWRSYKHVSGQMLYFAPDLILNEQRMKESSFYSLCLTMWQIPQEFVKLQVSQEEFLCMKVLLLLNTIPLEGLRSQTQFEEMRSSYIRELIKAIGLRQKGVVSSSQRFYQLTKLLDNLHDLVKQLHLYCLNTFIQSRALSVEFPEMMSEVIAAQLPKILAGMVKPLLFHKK

For experiment [10] the target is unchanged. Nature of the experiment: qHTS assay to identify small molecule antagonists of the progesterone receptor (PR) signaling pathway (AID 1346795; active = well fitted inhibition curve with a large enough effect in the signal ratio in the repeat runs, not every such curve was filed as active; the % refers to the signal ratio; also: potency is read from the fitted curve at half-maximal effect). In a few lines: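 In HEK293T cells bearing the PR-UAS-bla reporter, compound effects on promegestone-driven (1 nM) beta-lactamase expression are assessed after 16 hr using a fluorescent FRET substrate incubated 2 hr at room temperature.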

Experiment [11] is described as follows: qHTS assay to identify small molecule antagonists of the progesterone receptor (PR) signaling pathway - cell viability counter screen (AID 1346798). Also: series mostly up to about 92 µM; nearly all actives have a fitted effect of over 50% in size. The gist of the method: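 Following a 4 hr attachment, PR-UAS-bla HEK293T cells in charcoal-stripped FBS medium were exposed to compounds with R5020 for 16 hr; CellTiter-Glo was added and luminescence read after 30 min at room temperature.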

Experiment [12] can be described thus: qHTS assay to identify small molecule agonists of the progesterone receptor (PR) signaling pathway - cell viability counter screen (AID 1346799; calls by dose curve; also: nearly all actives have a fitted effect of over 45% in size; also: potency is read from the fitted curve at half-maximal effect). In a few lines:
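Here, 3,000 PR-UAS-bla HEK293T cells per well were treated with compounds for 16 hr after a 6 hr preincubation at 37C and 5% CO2; cell viability is the CellTiter-Glo luminescence signal.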

Experiment [13] can be described thus: qHTS assay to identify small molecule antagonists of the TGF-beta/Smad signaling pathway - cell viability counter screen (AID 1346824). Also: nearly all actives have a fitted effect of over 50% in size. In a few lines: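 SBE-bla HEK 293T cells were plated overnight at 37 C, then given compounds in DMSO plus TGF-beta1 (added as 0.25 ng/mL solution) for 5 hr. After the bla read, CellTiter-Glo was added to the same wells and luminescence read after 30 min at room temperature.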

Experiment [14] is described as follows: qHTS assay to identify small molecule agonists of the TGF-beta/Smad signaling pathway - cell viability counter screen (AID 1346829). Also: top concentration of the series differs between compounds; nearly all actives have a fitted effect of over 45% in size. In a few lines: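 Same-well cytotoxicity: CellTiter-Glo added after the 2 hr room-temperature beta-lactamase substrate step, luminescence measured 30 min later; cells had 5 hr of compound at 37 C.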
Experiment [15] is described as follows: qHTS assay to identify small molecule agonists of the TGF-beta/Smad signaling pathway (AID 1346859; active = well fitted activation curve with a large enough effect in the signal ratio in the repeat runs, not every such curve was filed as active; the % refers to the signal ratio; also: series mostly up to about 77 µM). The gist of the method:
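Each well held 4,000 SBE-bla HEK 293T cells incubated overnight before compound addition; 5 hr later the cleavable FRET substrate went on for 2 hr at room temperature, and fluorescence was read at two emissions.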

For experiment [16], the target named is Thyrotropin-releasing hormone receptor (Homo sapiens) (UniProt P34981). Put plainly: qHTS assay to identify small molecule antagonists of the thyrotropin-releasing hormone receptor (TRHR) signaling pathway (AID 1346877; active = well fitted inhibition curve with a large enough effect in the repeat runs, not every such curve was filed as active; also: potency is read from the fitted curve at half-maximal effect). The gist of the method: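 Overnight-plated (18 h, 37 °C) HEK293 cells expressing TRHR were dye-loaded 2 h, treated with compound, then stimulated with TRH at 1 nM final. Fluorescence intensity was captured every second for 3 min.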
Thyrotropin-releasing hormone receptor (Homo sapiens), sequence (P34981 whole entry, looked up): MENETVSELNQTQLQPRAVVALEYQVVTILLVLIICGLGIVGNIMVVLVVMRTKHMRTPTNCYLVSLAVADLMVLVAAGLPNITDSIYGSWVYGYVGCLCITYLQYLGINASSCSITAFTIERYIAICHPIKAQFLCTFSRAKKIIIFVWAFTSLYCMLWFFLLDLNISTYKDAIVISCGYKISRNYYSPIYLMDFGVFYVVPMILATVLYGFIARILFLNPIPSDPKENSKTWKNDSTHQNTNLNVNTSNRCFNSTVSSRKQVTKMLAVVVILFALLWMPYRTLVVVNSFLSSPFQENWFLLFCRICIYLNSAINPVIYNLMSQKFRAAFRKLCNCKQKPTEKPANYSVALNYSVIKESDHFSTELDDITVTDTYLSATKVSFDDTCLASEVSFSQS

The target is the same in experiment [17]. Nature of the experiment: qHTS assay to identify small molecule agonists of the thyrotropin-releasing hormone receptor (TRHR) signaling pathway (AID 1346891; calls by dose curve; also: potency is read from the fitted curve at half-maximal effect; as to activation: series mostly up to about 58 µM). The gist of the method:
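Screening of agonists relied on calcium signalling in HEK293 cells expressing human TRHR: dye loading 2 h at 37 °C preceded compound addition and a 3-min fluorescence time course.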

Experiment [18] addresses Androgen receptor (Homo sapiens) (UniProt P10275). Nature of the experiment: qHTS assay to identify small molecule agonists of the androgen receptor (AR) signaling pathway in the presence of an antagonist (AID 1259381; calls by dose curve; also: nearly all actives have a fitted effect of over 15% in size). In a few lines: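 Luminescent ONE-Glo read, 30min at room temperature, follows 16hr compound exposure (15 concentrations) of MDA-kb2 cells at 37C, 0% CO2, with nilutamide added at 3.0uM final.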

Several values for one entry are separate records, joined by “and”; a condition that tells them apart may be missing. Identical values can stand only once. Inconclusive results are not listed. Some structures have more than one record in an assay (separate samples or runs), and their calls can disagree. Activity calls are given as the source filed them. Unless noted, calls follow the shape of the dose curve; as a rule, active = well fitted curve in the direction sought with a large enough effect in the repeat runs; inconclusive = weak or mixed curves; inactive = no such curve, though single readings can be large; an effect the other way counts as inactive or inconclusive.

Estrogen receptor (Homo sapiens), sequence (P03372 whole entry, looked up): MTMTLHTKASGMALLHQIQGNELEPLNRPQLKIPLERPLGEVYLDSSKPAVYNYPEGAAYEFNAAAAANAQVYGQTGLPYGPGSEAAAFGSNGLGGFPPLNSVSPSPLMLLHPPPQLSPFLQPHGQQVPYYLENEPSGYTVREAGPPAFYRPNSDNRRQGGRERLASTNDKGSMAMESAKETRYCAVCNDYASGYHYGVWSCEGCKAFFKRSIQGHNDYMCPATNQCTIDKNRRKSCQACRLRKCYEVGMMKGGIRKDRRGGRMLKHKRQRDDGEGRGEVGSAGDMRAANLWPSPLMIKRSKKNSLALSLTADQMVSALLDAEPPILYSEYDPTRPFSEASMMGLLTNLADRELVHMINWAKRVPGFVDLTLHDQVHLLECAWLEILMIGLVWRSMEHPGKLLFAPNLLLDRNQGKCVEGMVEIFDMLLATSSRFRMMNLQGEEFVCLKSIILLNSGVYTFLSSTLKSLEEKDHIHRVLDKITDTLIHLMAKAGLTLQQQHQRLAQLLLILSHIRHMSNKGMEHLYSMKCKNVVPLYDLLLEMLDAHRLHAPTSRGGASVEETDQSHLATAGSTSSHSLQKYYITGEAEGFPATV
Thyrotropin receptor (Homo sapiens), sequence (P16473 whole entry, looked up): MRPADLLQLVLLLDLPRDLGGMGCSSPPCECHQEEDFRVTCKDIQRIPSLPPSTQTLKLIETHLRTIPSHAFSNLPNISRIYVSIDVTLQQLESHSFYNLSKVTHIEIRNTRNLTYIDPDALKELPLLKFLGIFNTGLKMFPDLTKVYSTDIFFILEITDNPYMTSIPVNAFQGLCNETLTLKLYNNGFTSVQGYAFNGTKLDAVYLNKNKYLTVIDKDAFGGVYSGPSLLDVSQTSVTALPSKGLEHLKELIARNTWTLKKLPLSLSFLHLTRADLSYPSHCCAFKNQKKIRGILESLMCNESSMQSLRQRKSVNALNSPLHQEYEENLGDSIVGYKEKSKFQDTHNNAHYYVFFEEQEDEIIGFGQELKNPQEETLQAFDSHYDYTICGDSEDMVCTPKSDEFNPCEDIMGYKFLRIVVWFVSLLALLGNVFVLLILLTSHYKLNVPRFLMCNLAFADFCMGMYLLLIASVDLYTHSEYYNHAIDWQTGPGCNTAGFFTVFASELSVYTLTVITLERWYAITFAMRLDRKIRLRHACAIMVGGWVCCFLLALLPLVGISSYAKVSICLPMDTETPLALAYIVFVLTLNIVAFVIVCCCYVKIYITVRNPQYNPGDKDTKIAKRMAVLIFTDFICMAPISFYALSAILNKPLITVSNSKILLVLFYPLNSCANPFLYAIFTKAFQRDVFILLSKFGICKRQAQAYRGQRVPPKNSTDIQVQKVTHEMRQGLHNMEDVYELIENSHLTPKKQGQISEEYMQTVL
Androgen receptor (Homo sapiens), sequence (P10275 whole entry, looked up): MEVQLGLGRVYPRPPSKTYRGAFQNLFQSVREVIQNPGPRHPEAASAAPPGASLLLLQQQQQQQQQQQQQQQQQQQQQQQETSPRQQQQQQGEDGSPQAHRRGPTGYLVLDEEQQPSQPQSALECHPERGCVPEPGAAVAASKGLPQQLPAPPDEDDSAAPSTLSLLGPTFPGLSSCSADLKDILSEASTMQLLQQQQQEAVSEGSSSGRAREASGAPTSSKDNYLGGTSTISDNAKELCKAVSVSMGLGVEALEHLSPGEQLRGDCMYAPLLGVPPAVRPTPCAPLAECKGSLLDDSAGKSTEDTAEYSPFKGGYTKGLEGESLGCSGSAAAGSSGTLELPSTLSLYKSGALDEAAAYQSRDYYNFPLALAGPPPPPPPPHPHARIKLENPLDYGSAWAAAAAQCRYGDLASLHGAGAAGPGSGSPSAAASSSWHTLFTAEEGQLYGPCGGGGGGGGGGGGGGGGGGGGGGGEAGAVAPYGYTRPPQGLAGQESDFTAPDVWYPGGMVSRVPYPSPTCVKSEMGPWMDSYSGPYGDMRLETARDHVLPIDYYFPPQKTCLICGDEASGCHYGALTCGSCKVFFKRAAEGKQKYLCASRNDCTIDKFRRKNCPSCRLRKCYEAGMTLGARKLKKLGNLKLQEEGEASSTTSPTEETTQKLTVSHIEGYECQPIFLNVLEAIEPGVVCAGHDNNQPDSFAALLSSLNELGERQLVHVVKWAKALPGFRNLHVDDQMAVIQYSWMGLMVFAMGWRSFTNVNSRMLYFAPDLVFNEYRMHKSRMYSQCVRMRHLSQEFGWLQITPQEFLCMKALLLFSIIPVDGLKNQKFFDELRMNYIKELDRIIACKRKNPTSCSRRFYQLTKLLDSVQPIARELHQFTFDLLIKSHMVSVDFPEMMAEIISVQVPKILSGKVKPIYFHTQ

As for `CCCCCCCCCBr`, the Potency result in experiment [1], in [2], in [3], in experiment [4], in experiment [5] and in experiment [7] was “inactive” in each case. In addition, the Potency result in experiment [8], in experiment [9], in experiment [10], in [11], in experiment [12] and in experiment [13] was “inactive” throughout. For the same compound, the Potency entry in experiment [14], in experiment [16] and in experiment [17] was “inactive” throughout. The outcome in [6] and in [15] was inactive.

Regarding `[CH3][Hg][Cl]`, the Potency in experiment [1] was 34.3 µM (active); in [2], 21.6 µM (active); in experiment [3], 60.9 µM (active); in [7], 17.2 µM (active); in [16], 30.1 µM (active); in [17], 17.3 µM (active). For the same compound, the Potency entry in experiment [18], in experiment [5], in experiment [8], in experiment [11] and in experiment [13] was “inactive” in each case. The outcome in experiment [6] was inactive.

Consider `C=CCOC(N)=O`, for which the Potency entry in experiment [1], in [2], in experiment [3], in experiment [4], in experiment [7] and in experiment [8] was “inactive” in each case. For the same compound, the Potency result in experiment [9], in experiment [10], in experiment [11], in experiment [12], in experiment [13] and in experiment [16] was “inactive” throughout. Besides, the Potency entry in experiment [17] is “inactive”. Moreover, the call in experiment [6] and in [15] was inactive.

Consider `CC(c1ccc(O)cc1)c1ccc(O)cc1`, for which the Potency in [1] is 22.8 µM (active) and inactive; in [3] it was 40.6 µM (active) and inactive; in [4] it was 45.5 µM (active) and inactive; in experiment [10] it was 6.86 µM (active). Further, the Potency result in experiment [2], in [7], in experiment [8], in experiment [13], in experiment [14] and in [16] was “inactive” throughout. For the same compound, the Potency entry in experiment [17] is “inactive”. Besides, the compound was classed as inactive in experiment [6] and in experiment [15].

Regarding `COP(=O)(CCC(=O)NCO)OC`, the Potency result in [1], in experiment [2], in [3], in experiment [18], in experiment [5] and in experiment [7] was “inactive” each time. In addition, the Potency result in [8], in experiment [9], in experiment [10], in experiment [11], in experiment [12] and in experiment [13] was “inactive” in each case. Besides, the Potency result in experiment [14], in experiment [16] and in experiment [17] was “inactive” each time. Moreover, the call in experiment [6] and in experiment [15] was inactive.

Take `[Cd+2].[Cl-].[Cl-]`: the Potency in experiment [1] is 245 nM (active) and 486 nM (active); in experiment [3] it was 69.1 µM (active) and 68.6 µM (active); in experiment [4], 34.7 µM (active) and 54.5 µM (active); in experiment [8] it was 61.6 µM (active) and 54.5 µM (active); in experiment [12], 13.8 µM (active) and 6.11 µM (active). The Potency result in experiment [2] and in experiment [14] was “inactive” throughout. Also, the outcome in experiment [15] was inactive.
